Results filed as inconclusive are left out. Where a call stands in place of a potency, no number is given. Calls of active or inactive are those of the source. Unless noted, calls follow the shape of the dose curve; as a rule, active = well fitted curve in the direction sought with a large enough effect; inconclusive = small, poorly fitted or top-dose-only effect, or another doubt; inactive = no such curve, though single readings can be large; an effect the other way counts as inactive or inconclusive.
How the values were obtained:
[1] = molecular target: DNA repair nuclease/redox regulator APEX1 (Homo sapiens) (UniProt P27695); assay: qHTS Validation Assay for Inhibitors of the Human Apurinic/apyrimidinic Endonuclease 1 (APE1) (AID 1705;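 also: TAMRA fluorescence gain over two minutes as APE1 cuts a quenched THF abasic duplex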)
Method in brief: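 Read-out: TAMRA fluorescence (525 nm ex, 598 nm em) from cleavage of a quenched THF abasic-site duplex, 50 nM final; activity taken as intensity change between third and first of three reads 60 s apart.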

[2] = Counterscreen for APE1 Inhibitors: Fluorescent Dye Displacement Validation Assay (AID 1707)
Method in brief: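 Reaction mixture of 250 nM Thiazole Orange and 50 nM double-stranded abasic-site DNA was dispensed, compounds were pin-transferred, and fluorescence was read at endpoint (480 nm ex, 540 nm em). Reduced fluorescence indicated dye displacement by DNA binding.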

[3] = molecular target: Endonuclease 4 (Escherichia coli (strain K12)) (UniProt P0A6C1); assay: Counterscreen for APE1 Inhibitors: qHTS Validation Assay for Inhibitors of Endonuclease IV (AID 1708)
Method in brief: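 The reaction buffer contained 50 mM Tris-HCl pH 7.5, 50 mM NaCl, 2 mM MgCl2, 1 mM DTT and 0.01% Tween-20. Incision of a 50 nM fluorophore/quencher THF substrate by 2 nM enzyme was measured kinetically.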

[4] = qHTS for differential inhibitors of proliferation of Plasmodium falciparum line 7G8 (AID 1815);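 also: parasite growth measured after three days of incubation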; also: potency is read from the fitted curve at half-maximal effect
[5] = qHTS for differential inhibitors of proliferation of Plasmodium falciparum line GB4 (AID 1816); conditions: Potency: Plasmodium falciparum GB4 proliferation inhibition;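 also: parasite growth measured after 72 h incubation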; also: potency is read from the fitted curve at half-maximal effect
[6] = qHTS for differential inhibitors of proliferation of Plasmodium falciparum line 3D7 (AID 1876); also: potency is read from the fitted curve at half-maximal effect
[7] = qHTS Assay for Lipid Storage Modulators (AID 1519; calls by dose curve); conditions: Drosophila S3 cells, BODIPY lipid droplet/cell ratio, laser cytometry, cells loaded with oleic acid; for activity change, negative = inhibition: at 57.5 µM (top of the series)
Method in brief: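 Cells seeded at 5,000 per well were treated with compounds over a concentration series and loaded with oleic acid (400 uM, as added). Lipid droplet fluorescence (488 nm excitation, 500-530 nm channel) was read by laser-scanning cytometry and normalized to 20 uM Triacsin C.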

[8] = molecular target: alpha-glucosidase (Oryza sativa, rice) (UniProt Q653V4); assay: Counterscreen for Glucocerebrosidase Inhibitors: qHTS Assay for Rice alpha-Glucosidase at pH 5.0 (AID 997)
Method in brief: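 Endpoint fluorogenic assay at pH 5.0: compounds (0.7 nM to 77 uM) titrated against 4 nM rice enzyme and 400 uM 4-MU-alpha-glucoside for 20 min at room temperature; NaOH/glycine stop, read ex 365/em 440 nm, Hill-fitted AC50.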

[9] = Validation of Assay for Modulators of Lamin A Splicing (AID 1459; active = well fitted curve in the direction sought with a large enough effect in the signal ratio; the % refers to the signal ratio;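 also: cells exposed to compound for two days before reading; ratio rise marks activators and ratio drop marks inhibitors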)
Method in brief: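 Readout: ratio of GFP (500-530 nm) to RFP (575-640 nm) total object intensity by 488 nm laser-scanning cytometry after 48 hrs. Cells were HeLa S3 clones carrying lamin A-EGFP minigene plus DsRed2 viability reporter; vehicle 0.5% DMSO final.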

[10] = measured here: cell count channel max response
[11] = measured here: lipid channel max response

DNA repair nuclease/redox regulator APEX1 (Homo sapiens), sequence (P27695 whole entry, looked up): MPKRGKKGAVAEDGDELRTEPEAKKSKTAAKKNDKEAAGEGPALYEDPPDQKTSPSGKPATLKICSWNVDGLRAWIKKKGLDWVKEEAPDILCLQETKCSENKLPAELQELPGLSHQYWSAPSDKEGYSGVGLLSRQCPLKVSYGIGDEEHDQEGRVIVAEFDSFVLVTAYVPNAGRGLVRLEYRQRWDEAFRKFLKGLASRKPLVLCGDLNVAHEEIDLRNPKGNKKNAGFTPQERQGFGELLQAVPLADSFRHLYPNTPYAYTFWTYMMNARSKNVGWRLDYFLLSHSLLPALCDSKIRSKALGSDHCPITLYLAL

Row | Compound | Potency [1] | Potency [2] | Potency [3] | Potency [4] | Potency [5] | Potency [6] | activity change, negative = inhibition [7] | max response [7, 10] | max response [7, 11] | outcome [8] | outcome [9]
1 | COc1ccc2c(c1)CCC1C2CC[C@@]2(C)C1CC[C@@H]2NCCCCCCN1C(=O)C=CC1=O (stereo not given in full) | inactive | inactive | inactive | inactive | inactive | inactive |  |  |  |  | 
2 | O=c1ccn([C@@H]2O[C@H](COP(=O)(O)OP(=O)(O)O)[C@@H](O)[C@H]2O)c(=O)[nH]1 | inactive | inactive | inactive | inactive | inactive |  | 1.87% (inactive) | -6.87% | -4.31% |  | 
3 | Clc1nccc2c1ccc1ccccc12 |  | inactive |  | inactive | inactive | inactive | -1.52% (inactive) | -15.2% | -17.8% | inactive | 
4 | CC(C)(C)NCC(O)COc1cccc2[nH]c(=O)[nH]c12 (stereo not given) | inactive | inactive | inactive | inactive | inactive | inactive |  |  |  |  | 
5 | O=c1[nH]c2ccccc2c2ccccc12 | inactive | inactive | inactive |  | inactive | inactive | 1.72% (inactive) | 17.8% | 20.4% | inactive | 
6 | Cc1cccc(C(=O)NCN2CCN(c3ccccc3C#N)CC2)c1 | inactive |  | inactive | inactive |  | inactive | 0.112% (inactive) | -23.9% | -22.6% | inactive | 
7 | CC(C)(CO)Cc1cc(C(C)(C)C)c(O)c(C(C)(C)C)c1 | inactive | inactive |  |  |  | 3.98 µM (active) | -0.753% (inactive) | -30.7% | -34% | inactive | 
8 | OC[C@H]1O[C@@H](n2cnc3cncnc32)[C@H](O)[C@@H]1O | inactive |  | inactive | inactive |  | 5.01 µM (active) | -4.73% (inactive) | 0.328% | -1.94% |  | 
9 | COc1ccccc1N1CCN(CCCCN2C(=O)c3ccccc3C2=O)CC1 |  |  |  | inactive |  | 12.6 µM (active) |  |  |  | inactive | inactive
10 | CC(/C=C/c1cccc(Oc2ccc(F)cc2)c1)N(O)C(N)=O (stereo not given) | inactive | inactive | inactive |  |  |  |  |  |  |  | 
11 | CCCCOC(=O)NS(=O)(=O)c1sc(CC(C)C)cc1-c1ccc(Cn2c(CC)nc3c(C)cc(C)nc32)cc1 |  | inactive |  | 7.08 µM (active) | 8.91 µM (active) | 11.2 µM (active) | -0.147% (inactive) | 28.5% | 27.6% | inactive | 
12 | COC1(C2=NCCN2)COc2ccccc2O1 (stereo not given) |  |  | inactive | inactive |  | inactive |  |  |  |  | inactive
13 | Nc1ccc2c3c(cccc13)C(=O)NC2=O |  |  | inactive |  |  |  | 0.251% (inactive) | -11.6% | -11.3% | inactive | 
14 | O=c1cc(-c2ccccc2)[nH]c2nc(Cl)ccc12 | inactive | inactive | inactive | 10 µM (active) | 14.1 µM (active) |  | 0.241% (inactive) | 61.8% | 65% | inactive | 
15 | COc1ccc2c(c1)c(CC(=O)O)c(C)n2Cc1ccc(Cl)cc1 | inactive | inactive | inactive | 14.1 µM (active) | 10 µM (active) | 11.2 µM (active) | -1.87% (inactive) | -35.2% | -34.3% | inactive | 
16 | CCN1C(=O)C=CC1=O | inactive | inactive | inactive | inactive | inactive | inactive | 0.136% (inactive) | -19.7% | -18.9% | inactive | 
17 | C[C@@]1(C2CCCC2)Cc2cc(OCC(=O)O)c(Cl)c(Cl)c2C1=O | inactive | inactive | inactive | inactive | inactive | inactive |  |  |  |  | 
18 | N[C@@H](Cc1c[nH]c2ccccc12)C(=O)O | inactive | inactive | inactive | 11.2 µM (active) |  |  | 1.05% (inactive) | 61.2% | 63.3% | inactive | 
19 | CN1CCc2cc(Cl)c(O)cc2[C@@H](c2ccccc2)C1 |  |  |  |  |  |  | 0.829% (inactive) | 25.8% | 26.8% |  | 
20 | CCCCOc1cc(CC2CNC(=O)N2)ccc1OC (stereo not given) | inactive | inactive | inactive |  |  | inactive | 7.3% (inactive) | 28.9% | 40.3% |  | 
21 | CCC1(O)CC2CN(CCc3c([nH]c4ccccc34)[C@@](C(=O)OC)(c3cc4c(cc3OC)N(C=O)C3[C@]45CCN4CC=C[C@@](CC)([C@@H](OC(C)=O)[C@]3(O)C(=O)OC)[C@H]45)C2)C1 (stereo not given in full) | inactive | inactive |  | 0.794 µM (active) |  | 0.0631 µM (active) | 2.35% (inactive) | -1.21% | 2.17% |  | 
22 | N#CC(=C(\N)Sc1ccccc1N)/C(C#N)=C(/N)Sc1ccccc1N | inactive | inactive | inactive | 2.51 µM (active) | 4.47 µM (active) | 3.98 µM (active) |  |  |  |  | 
23 | CCC1(O)CC2CN(CCc3c([nH]c4ccccc34)[C@@](C(=O)OC)(c3cc4c(cc3OC)N(C)C3[C@]45CCN4CC=C[C@@](CC)([C@@H](OC(C)=O)[C@]3(O)C(=O)OC)[C@H]45)C2)C1 (stereo not given in full) | inactive | inactive | inactive | 1.12 µM (active) | 2.51 µM (active) | 0.631 µM (active) |  |  |  |  | 

Source: PubChem BioAssay (NCATS)
